Rows were chosen to be rich in hits. Some 10% of all compounds tested hit in one or more screens of this group.
HPGD inh – blocks human HPGD enzyme activity. P15428. purified HPGD, NADH fluorescence kinetic, PGE2 substrate. Potency, µM, hits mostly inhibitors. 150,000 tested, 4.3% active. AID 894; active = well fitted inhibition curve with a large enough effect, not every such curve was filed as active; inconclusive = small, poorly fitted or top-dose-only effect, or another doubt; inactive = no such curve, though single readings can be large or run the other way
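20 nM HPGD preincubated 15 min at room temperature with compound in 50 mM Tris-HCl pH 8, 0.01% Tween 20. Started with 1 mM NAD+ and 30 uM prostaglandin E2; NADH fluorescence (360/450 nm) read 5 times over 30-s intervals, last minus first.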
GLA spleen mod – inhibitors or activators of human alpha-galactosidase in spleen homogenate. Potency, µM (doses to about 80 µM), hits mostly inhibitors. human spleen homogenate, 4MU-alpha-Gal fluorescence, 40 min. AID 2107. P06280. 240,000 tested, 0.008% active
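Spleen homogenate 1 ug + cpd (titration) + 4-MU-alpha-D-galactopyranoside 1 mM; 37C 40 min; 50 mM citrate/phosphate pH 5.0, 0.01% Tween-20; stop pH 10; fluorescence 365/440; AC50 via Hill.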
PNC inhibitor – blocks assembly of the perinucleolar compartment. PC3M PTB-GFP, PNC prevalence imaging, 16 h; active compounds read low. activity change (PNC), negative = inhibition, % at 10 µM. 140,000 tested, 3.1% active. AID 2417;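 active = readout at or below -70, meaning at least 70% loss of cells showing the perinucleolar compartment, a nuclear body marking cancer cells; inconclusive = readout between -30 and a set limit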
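PC3M cells stably expressing PTB-GFP, 750–1000 cells/well, treated 16 h at 37 °C with compound (23 nl of library stock), in duplicate. After paraformaldehyde fixation and Hoechst stain, imaged at 20x; PNC prevalence scored by image analysis.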
GLA inh pH 4.5 – alpha-galactosidase A (human) inhibition, pH 4.5; purified enzyme, 4-MU-alpha-Gal fluorescence, pH 4.5; activity change, negative = inhibition, % at 105 µM; 230,000 tested, under 10 active; AID 1467
ALDH1A1 block – blocks purified human ALDH1A1 activity | AID 1030 | Potency, µM (titrated, usually from 75.3 µM), hits mostly inhibitors | 220,000 tested, 7.3% active | P00352 | Purified ALDH1A1, NADH fluorescence, propionaldehyde substrate; active = well fitted inhibition curve with a large enough effect, not every such curve was filed as active; inconclusive = small, poorly fitted or top-dose-only effect, or another doubt; inactive = no such curve, though single readings can be large or run the other way
ALOX12 inhib – inhibitors of human 12-lipoxygenase (ALOX12). Potency, µM (titrated, usually from 57.1 µM), usual class: inhibitors. purified 12-hLO, xylenol orange hydroperoxide absorbance. P18054. 150,000 tested, 0.12% active. AID 1452; also: nearly all actives have a fitted effect of over 55% in size
Target sequence (P18054 whole entry, looked up): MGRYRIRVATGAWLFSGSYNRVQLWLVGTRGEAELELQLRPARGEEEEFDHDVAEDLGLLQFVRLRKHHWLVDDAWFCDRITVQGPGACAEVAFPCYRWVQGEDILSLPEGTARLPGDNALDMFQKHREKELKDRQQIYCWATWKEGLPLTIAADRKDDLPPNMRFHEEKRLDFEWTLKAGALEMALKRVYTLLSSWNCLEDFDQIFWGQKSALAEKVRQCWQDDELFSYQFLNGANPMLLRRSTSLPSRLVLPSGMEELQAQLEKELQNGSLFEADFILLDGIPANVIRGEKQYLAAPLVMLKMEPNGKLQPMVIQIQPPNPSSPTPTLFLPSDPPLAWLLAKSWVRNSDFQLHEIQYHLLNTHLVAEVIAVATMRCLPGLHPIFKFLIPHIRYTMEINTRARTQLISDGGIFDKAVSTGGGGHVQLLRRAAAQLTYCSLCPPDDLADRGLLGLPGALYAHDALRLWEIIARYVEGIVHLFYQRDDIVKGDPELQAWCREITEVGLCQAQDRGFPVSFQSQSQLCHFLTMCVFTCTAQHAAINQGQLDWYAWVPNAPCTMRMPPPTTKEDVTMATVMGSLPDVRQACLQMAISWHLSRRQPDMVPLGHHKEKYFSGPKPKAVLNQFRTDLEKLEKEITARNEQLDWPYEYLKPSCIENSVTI
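Lipoxygenase turnover measured by absorbance at 573 and 405 nm after Fe-XO development. Human 12hLO 150 nM, arachidonate 40 uM, pH 7.0 Hepes buffer with detergent; 15 min compound preincubation, 30 min reaction.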
Numbers stand for hits; i = inactive; ? = inconclusive; nt = no result shown; [ ] = dose if it differs, or a comment. Unless noted, calls follow the shape of the dose curve; as a rule, active = well fitted curve in the direction sought with a large enough effect; inconclusive = small, poorly fitted or top-dose-only effect, or another doubt; inactive = no such curve, though single readings can be large; an effect the other way counts as inactive or inconclusive.

SMILES	HPGD inh	GLA spleen mod	PNC inhibitor	GLA inh pH 4.5	ALDH1A1 block	ALOX12 inhib
CC(=O)c1ccc(NC(=S)Nc2cccc3cnccc23)cc1	nt	i	nt	i	nt	nt
CCN(CC)S(=O)(=O)c1cc(Cl)ccc1OC	nt	i	nt	i	i	nt
O=C(CN1CCOCC1)Nc1nc2ccc(Br)cc2s1	i	i	?	i	12.6µM	i
CCCC(=O)c1ccc(N2CCOCC2)c(F)c1	i	i	i	i	i	i
CCOc1ccc(NC(=O)CN2CCN(CC(=O)Nc3ccc(C(=O)OC)cc3)CC2)cc1	i	i	i	i	7.08µM	i
CS(=O)(=O)c1ccc(C(=O)Nc2ccc(N3CCOCC3)cc2)c(Cl)c1	nt	i	nt	i	i	nt
CC(=O)N(C)c1ccc(NC(=O)c2ccccc2C(=O)O)cc1	i	i	-117	i	?	i
CCN(CC)C(=S)Nc1cc(C(=O)OC)ccc1C(=O)OC	i	?	i	i	?	i
CS(=O)(=O)N1CCC2(CCCN(c3ncccn3)C2)CC1	i	i	nt	nt	i	i
CCC(C)(C)NC(=O)CN(Cc1ccccc1Cl)C(=O)CCC(=O)Nc1cc(C)ccn1	nt	i	nt	i	14.1µM	nt
COc1ccc(CCNC(=O)Nc2ccc([N+](=O)[O-])cc2)cc1OC	nt	i	nt	i	i	nt
COC(=O)c1cccc(-c2ccc(C(c3c(C)[nH][nH]c3=O)c3c(C)[nH][nH]c3=O)o2)c1	nt	i	nt	i	6.3µM	nt
O=C(/C=C/c1ccco1)NCc1ccco1	nt	i	nt	i	nt	nt
COC(=O)CCCC1=CC2=C(c3ccccc3)C(=O)C(C)(OC(=O)C3CCCC3)C(=O)C2=CN1CCc1c[nH]c2ccccc12 (stereo not drawn)	i	i[17.5 µM]	nt	i	3.16µM	i[11.4 µM]
Cc1ccc(C)c(NC(=S)Nc2cccc3cnccc23)c1	nt	i	nt	i	8.9µM	nt
COc1ccccc1OCC(=O)NCc1ccco1	?	i	i	i	i	i
CCOC(=O)c1c(C)n(C(=O)c2ccco2)c(=O)n1C(=O)c1ccco1	22µM	i	i	i	i	i
COc1ccc2c(c1OC)C(=O)OC2CC(=O)c1ccc(O)cc1 (stereo not drawn)	25µM	i	?	i	28µM	i
Cc1ccc(NC(=S)NNc2ncc(C(F)(F)F)cc2Cl)cc1	i	i	?	i	10µM	i
CCN1CCN(S(=O)(=O)c2ccc(Cl)c(C(=O)NC(C)(C)C)c2)CC1	nt	i	nt	i	i	nt
Cc1cc(C)cc(NS(=O)(=O)c2ccc(NC(=S)Nc3ccccc3)cc2)c1	i	i	i	i	i	i
Cc1ccc2cc(C(c3nnnn3Cc3ccccc3)N3CCc4ccccc43)c(=O)[nH]c2c1 (stereo not drawn)	i	i	i	i	18µM	i
CCOC(=O)Nc1sc2c(c1C(=O)OCC)CCC2	i	i	i	i	?	i
O=C(Cc1ccccc1)NC1CCN(Cc2ccccc2)CC1	nt	i	nt	i	i	nt
COC(=O)c1cnn2c(C)c(Cc3cccc(F)c3)c(C)nc12	?	i	-88	i	?	i
SMILES	HPGD inh	GLA spleen mod	PNC inhibitor	GLA inh pH 4.5	ALDH1A1 block	ALOX12 inhib
COc1ccc(-c2ccc(C(C)=O)cc2)cc1C1C2C=CCC(C)C2C(=O)N1Cc1ccccc1 (stereo not drawn)	nt	i	nt	nt	nt	nt
Cc1nc(NCCO)c2nc(-c3ccccc3)n(CCCN(C)C)c2n1	?	i	nt	i	?	i
COc1ccc(Cn2nnnc2CN2CCc3ccccc3C2)cc1	i	i	i	i	11µM	i
COc1ccc(C2c3sc(=O)[nH]c3SC3C4CCC(C4)C23)cc1 (stereo not drawn)	?	i	i	i	22.4µM	i
CCOC(=O)c1sc(=S)n(-c2ccccc2)c1NC(C)=O	nt	i	nt	i	nt	nt
O=C(c1cn(-c2ccccc2)nc1-c1ccc(Br)cc1)N1CCOCC1	i	i	-113.8	i	i	i
Cc1ccc(NCCC(=O)c2ccc(Cl)cc2)cc1	i	i	i	i	1.4µM	i
CCNc1ncc2nc(-c3cn(C)c4ccccc34)c(=O)n(Cc3ccc(F)cc3)c2n1	nt	i	nt	nt	i	nt
Cc1ccc(S(=O)(=O)CCSc2nccn2C)cc1	nt	i	nt	i	i	nt
CCOC(=O)N1CCN(C(=O)c2ccc3c(=O)n(CC4CCCO4)c(=S)[nH]c3c2)CC1 (stereo not drawn)	i	i	i	i	14.1µM	i

High-throughput results from PubChem.
